Compound activity as filed in PubChem BioAssay.
An excerpt weighted towards active compounds, which were near 4.7% of everything screened.
D1 agonist: activates the human D1 dopamine receptor; activation, % at 2 µM; HEK293 T-REx D1 cells, calcium flux, agonist mode; 360,000 tested, 1% active
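Agonism was scored from calcium flux recorded over 180 s (1 read/s) after pintool compound addition, following a 10-cycle baseline. Cells were inducible force-coupled HEK293 TREx D1, plated overnight at 30 C and loaded with no-wash calcium dye.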
TRHR ag: agonists of human TRH receptor; P34981; TRHR cells, calcium flux fluo-8, FDSS agonist mode; activation, % at 2 µM; 360,000 tested, 0.18% active
Target sequence (P34981 whole entry, looked up): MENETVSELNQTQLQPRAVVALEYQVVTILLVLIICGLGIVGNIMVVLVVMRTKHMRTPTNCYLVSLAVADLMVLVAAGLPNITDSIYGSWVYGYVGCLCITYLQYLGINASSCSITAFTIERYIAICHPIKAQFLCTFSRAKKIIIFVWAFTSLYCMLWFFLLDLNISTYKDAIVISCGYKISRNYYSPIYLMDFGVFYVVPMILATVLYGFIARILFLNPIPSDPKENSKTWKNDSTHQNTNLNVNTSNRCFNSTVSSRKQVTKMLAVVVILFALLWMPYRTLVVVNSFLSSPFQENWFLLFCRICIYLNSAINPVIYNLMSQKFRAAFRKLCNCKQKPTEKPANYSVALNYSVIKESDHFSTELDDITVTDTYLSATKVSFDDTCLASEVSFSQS
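Agonist-mode FDSS calcium read (Ex 480/Em 530, 1 s cycles) in 1536-well TRHR cells with fluo-8 dye, after 10-cycle baseline and 23 nL compound addition; TRH at EC20 (10 nM final) added afterwards for the enhancer phase.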
D1 potentiator: human D1 dopamine receptor positive modulation; 360,000 tested, 0.036% active; HEK293 TREx D1 cells, calcium flux, dopamine EC20 potentiation; potentiation, % at 10 µM; in the data active = potentiation above about 30%
D1 antag: human D1 dopamine receptor antagonism; 360,000 tested, 3.2% active; P21728; HEK293 TREx D1 cells, calcium flux, dopamine EC80; stronger effect = lower value; AID 504652; activity change, negative = inhibition, % at 10 µM; in the data active = activity change below about -30%
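Tetracycline-induced HEK293 T-REx cells with force-coupled D1 receptor were loaded with a no-wash calcium dye. Compound was added after a 10 s baseline and read kinetically for 180 s; EC80 dopamine was then added and calcium flux followed another 180 s.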
TRHR PAM: TRH receptor (human) allosteric enhancement | P34981 | TRHR cells, fluo-8 calcium fluorescence, EC20 TRH enhancement | enhancement, % at 2 µM | 360,000 tested, 0.66% active; in the data active = enhancement above about 30%
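Enhancer read-out: after compound pinning and an initial kinetic agonist-mode read, an EC20 of TRH (10 nM final) was injected and fluo-8 calcium signal (Ex 480/Em 530) followed at 1 s/cycle for 100 cycles in TRHR-expressing cells.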
Large screens that a line does not name were inactive; ! = not confirmed by another sample. Cut-off read from the data, not from the text of the source, unless noted: active = activation above about 30%; inactive = the rest.

CC(=O)Nc1sc2c(c1C(c1cccc(Cl)c1)N1CCN(CCO)CC1)CCCC2 (configuration not stated)	D1 antag -30
O=C1c2ccccc2C(=O)C1(c1ccccc1)N1CCN(c2cccc(Cl)c2)CC1	none
COC(=O)c1ccc(Cn2nnc3c(=O)[nH]c(C4CCCN(S(=O)(=O)c5ccccc5Cl)C4)nc32)cc1 (configuration not stated)	TRHR PAM 30.3!
CN(C)S(=O)(=O)c1cc(NC(=O)Cn2ccsc2=N)ccc1Cl	D1 antag -30
O=C(Nc1cccc(F)c1)Nc1cccc(Cl)c1	D1 antag -53
CC1=C(C(N)=O)C(c2ccc(Br)cc2)n2nc(CCCO)nc2N1 (configuration not stated)	none
Cc1ccc(N/N=C(\C#N)C(=O)c2ccsc2)cc1	D1 antag -47
CCOC(=O)c1[nH]c2ccc(C)cc2c1NC(=O)CN1CCCCC1	none
COc1ccc(-c2nc(CCNC(=O)c3cc(OC)c(OC)c(OC)c3)cs2)cc1	none
COc1ccc(Cl)cc1NS(=O)(=O)c1c(C)[nH]c(=O)[nH]c1=O	none
Cc1cc(OC(=O)c2cc(-c3ccc4c(c3)OCCO4)on2)ccc1Cl	D1 antag -36
COc1ccc(-c2csc(N(CCc3ccc(OC)c(OC)c3)C(=O)COc3ccccc3)n2)cc1	none
COc1ccc(N2CCN(c3ccc(-c4nc(-c5ccccc5C)no4)cc3[N+](=O)[O-])CC2)cc1	none
Cc1nn(C2CCS(=O)(=O)C2)c2nc(C3CC3)cc(C(=O)Nc3cccc(C#N)c3)c12 (configuration not stated)	D1 antag -35.9
O=C(CSc1oc(-c2ccc(F)cc2)nc1S(=O)(=O)c1ccc(Cl)cc1)c1ccccc1	none
COc1ccc(CCn2c(=O)c3cccnc3n(CC(=O)Nc3ccc(C)cc3C)c2=O)cc1OC	none
CCN(CC)S(=O)(=O)c1ccc(NC(=O)c2ccc(N(C)S(C)(=O)=O)cc2)cc1	D1 antag -36
Cc1nnc(NC(=O)c2nc(SC(C)C)ncc2Cl)s1	none
COc1cccc(C(C(=O)NC2CCCC2)N(Cc2ccco2)C(=O)c2ccco2)c1OC (configuration not stated)	D1 antag -37.3
Cc1ccc(N2C(=O)C3C(C(=O)c4ccccc4)=NN(c4ccccc4)C3C2=O)cc1 (configuration not stated)	D1 agonist 117
CCc1nc2ccccc2n1CCCCOc1cccc(C)c1	none
Cc1ccc(-c2cn(CCN)c(-c3ccc(Cl)nc3)n2)cc1	none
COc1ccc(Cc2c(C)nn(-c3nc(C)c(C(=O)Nc4cccc(C(C)=O)c4)s3)c2C)cc1	none
CCc1cc(=O)oc2cc(C)cc(OCC(=O)NC(Cc3ccc(Cl)cc3)C(=O)O)c12 (configuration not stated)	none
CC(=O)Nc1ccc(S(=O)(=O)NNC(=O)c2cccc(Br)c2)cc1	TRHR PAM 38
CCOC(=O)c1ccc(NC(=O)CCc2c(C)nc3c(-c4ccc(F)cc4)c(C)nn3c2C)cc1	none
COc1ccc(C(=O)Nc2cc(-c3nc4ccccc4s3)ccc2OC)cc1	none
CNC(=S)N1CCN(c2ccccc2OC)CC1	D1 antag -46
Cc1ccc(N(CC(=O)NC2CCCC2)C(=O)CCCC(=O)Nc2ccccn2)cc1C	D1 antag -46
CC1C2CC(C(CN(C)C)/C2=N/O)C1(C)C (configuration not stated)	D1 antag -51
Cn1nnnc1Sc1ncnc2scc(-c3ccc(N)cc3)c12	none
CC(OC(=O)c1cc(S(=O)(=O)N2CCOCC2)ccc1Br)C(=O)N1CCOCC1 (configuration not stated)	none
O=S(=O)(c1ccc(NC(=S)NCc2ccc(F)cc2)cc1)N1CCOCC1	D1 agonist 30, D1 antag -49
Cc1ccc2nc(C3CCCN(C(=S)Nc4cccc(C)c4C)C3)[nH]c2c1 (configuration not stated)	none
Cc1nnc(SCC(=O)Nc2ccc([N+](=O)[O-])cc2)n1CC1CCCO1 (configuration not stated)	none
CN1CCN(c2ccc(NC(=O)CSc3nnnn3-c3ccccc3Cl)cc2)CC1	D1 antag -82.6
Cc1ccccc1CSc1cn(CC(=O)N2CCCCC2)c2ccccc12	none
CCOC(=O)c1c(NC(=O)/C=C/c2ccc(C)cc2)sc(C(C)=O)c1C	D1 antag -32.0
Cc1ccc(NC(=O)Nc2cc(S(C)(=O)=O)ccc2Cl)cc1	D1 antag -38
CN(CC(=O)Oc1ccc(-c2nnco2)cc1)S(=O)(=O)c1ccc(F)cc1	none
Cc1ccc([N+](=O)[O-])cc1S(=O)(=O)Nc1cccc(-c2ccc(N3CCOCC3)nn2)c1	none
COc1cc(CN2CCc3ccc(NC(=O)CCc4ccccc4OC)cc3C2)ccc1O	none
CCn1c(SCC(=O)N(C)c2ccccc2)nc2c([nH]c3ccccc32)c1=O	D1 antag -37
CCOc1ccc(NC(=O)CN(C)C(=O)c2ccccc2Cc2ccccc2)cc1OCC	D1 antag -45 (no result: D1 potentiator)
O=C(N/N=C/c1ccsc1)c1c[nH]c2ccccc12	D1 antag -46
COc1ccc(C)cc1NC(=O)C(=O)NCCc1csc2nc(-c3ccccc3F)nn12	none
Cc1cccc(CCNC(=O)c2nn(C)c3c2CSc2ccccc2-3)c1	none
Cc1ccc(S(=O)(=O)N2CCCCC2)cc1NC(=O)CSc1nccn1C	none
FC(F)(F)c1cc(CO[C@@H]2CCCN[C@@H]2c2ccccc2)cc(C(F)(F)F)c1	D1 agonist 47
Cc1cn(C)c(CC(=O)Nc2cccc(C#N)c2)c1C(=O)O	TRHR PAM 32.1
CCOc1ccc(S(=O)(=O)NCCc2sc(-c3ccc(C)cc3)nc2C)cc1	none
COC(=O)c1cn(-c2ccccc2)nc1-c1ccc(OC)c(OC)c1	none
O=C(CSc1nnnn1-c1ccccc1)Nc1ccc(N2CCOCC2)c(Cl)c1	none
CC1(C)CC2CC(C)(CN2S(=O)(=O)c2ccc(C(=O)Nc3ccc(S(=O)(=O)N4CCOCC4)cc3)cc2)C1 (configuration not stated)	none
CCN(CC(=O)Nc1sc2c(c1C#N)CCCC2)Cc1nc2ccccc2c(=O)[nH]1	none
O=C(Nc1ccccc1C(F)(F)F)N1CCOc2ccc(Cl)cc21	D1 antag -35.1
COc1ccc(C)cc1Nc1n[n+](-c2ccccc2)c(-c2cc(OC)c(OC)cc2Br)s1	none
COc1ccc(C(c2c(NC(C)=O)sc3c2CCCC3)N2CCN(CCO)CC2)cc1OC (configuration not stated)	none
Cc1ccc(S(=O)(=O)N2CCN(c3ccccc3)CC2)cc1C(=O)NC1CCCCC1	none
Cc1cccc(-n2ncc3c(NCc4ccccc4)ncnc32)c1	D1 antag -89
Cc1cccc(Cl)c1NC(=S)NN	D1 antag -42.1
O=S(=O)(Cc1cc(Oc2ccccc2)nc(-c2ccccc2)n1)c1ccccc1	D1 antag -33.4
O=C(CSc1ccccn1)N1CCCC(Nc2ccccc2)C1 (configuration not stated)	none
Cc1cc(C)cc(NC(=O)C(=O)NCCCN2CCOCC2)c1	D1 antag -79!
O=c1[nH]c2ccccc2n1Cc1ccc(F)cc1	none
Cc1csc2nc(CNS(=O)(=O)c3ccc4c(c3)CCCC4)cn12	D1 antag -60
Cc1oc(-c2ccc(C(=O)NCc3ccc(Cl)cc3)cc2)nc1CS(=O)(=O)c1ccccc1	none
O=C(c1ccc2c(c1)N(Cc1ccccc1F)C(=O)c1ccccc1S2=O)N1CCCCC1 (configuration not stated)	none
